In the library only some 19% were active in any assay of this set; here they are far more common.
TDP1 block: inhibitors of human tyrosyl-DNA phosphodiesterase TDP1 | 0.28% of 350,000 active | Potency, µM (top dose mostly 130 µM), most hits filed as inhibitors | AID 485290 | recombinant TDP1, AlphaScreen DNA substrate cleavage | Q9NUW8; further: nearly all actives have a fitted effect of over 40% in size
Target sequence (Q9NUW8 whole entry, looked up): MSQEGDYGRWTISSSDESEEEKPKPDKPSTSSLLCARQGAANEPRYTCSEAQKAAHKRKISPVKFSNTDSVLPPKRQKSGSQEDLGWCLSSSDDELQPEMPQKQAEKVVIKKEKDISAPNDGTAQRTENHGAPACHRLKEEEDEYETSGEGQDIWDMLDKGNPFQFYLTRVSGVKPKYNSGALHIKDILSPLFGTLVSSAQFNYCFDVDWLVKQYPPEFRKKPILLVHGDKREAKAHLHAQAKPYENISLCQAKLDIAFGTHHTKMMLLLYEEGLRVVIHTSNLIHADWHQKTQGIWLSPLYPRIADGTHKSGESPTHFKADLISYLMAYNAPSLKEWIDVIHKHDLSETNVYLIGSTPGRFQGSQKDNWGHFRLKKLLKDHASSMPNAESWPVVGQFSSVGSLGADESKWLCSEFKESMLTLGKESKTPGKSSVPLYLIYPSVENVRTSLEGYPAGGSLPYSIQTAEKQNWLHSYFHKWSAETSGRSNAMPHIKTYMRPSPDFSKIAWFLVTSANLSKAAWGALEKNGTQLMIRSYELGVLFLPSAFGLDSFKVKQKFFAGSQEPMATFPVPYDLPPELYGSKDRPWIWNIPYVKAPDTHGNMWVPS
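AlphaScreen read-out: signal falls as enzyme removes the 3' tyrosine-FITC from a 5'-biotinylated DNA oligo (15 nM, 5 min, RT). Enzyme was E. coli-made recombinant Tdp1 at 1 nM, exposed to compound for 15 min beforehand; beads 10 ug/ml, 10 min.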
HepG2 tox: counter-screen for TGF-b inhibitors: cytotoxicity in HepG2 cells; HepG2 CAGA-GFP viability, ATP luminescence, 18 h; Potency, µM (highest dose often 46.1 µM), hits mostly cytotoxic; 0.76% of 410,000 active
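CellTiter-Glo luminescence gave cytotoxicity after 18 hours at 37 degrees C. The cells were HepG2 CAGA-GFP in 1% FBS DMEM, stimulated with 500 pg/mL TGF-beta after compound addition. %Activity was normalised to no-cell wells (complete cell-killing) and DMSO (no toxicity), and curves were fitted and classified.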
TDP1 cell noCPT: qHTS for Inhibitors of human tyrosyl-DNA phosphodiesterase 1 (TDP1): qHTS in cells in absence of CPT | 15% of 420,000 active | DT40 Tdp1-/- hTDP1 cells, no CPT, ATP luminescence, 48 h | Potency, µM (doses to about 46.2 µM), hits mostly inhibitors; further: nearly all actives have a fitted effect of over 55% in size
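A cellular qHTS used chicken DT40 cells lacking endogenous Tdp1 but carrying stably transfected human TDP1. Compounds were applied without camptothecin, and cell growth kinetics were judged by ATP-dependent luminescence after ≥48 hr.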
IL1B secr inh: blocks inflammasome-driven IL-1 beta release; AID 743279; THP-1 LPS/ATP IL-1B secretion, AlphaLISA, 16 h; stronger effect = lower value; activity change, % at 57.5 µM; 4.7% of 360,000 active; in the data active means activity change below about -50%; inconclusive means mostly about -30% to -49%
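Secreted IL-1B measured by AlphaLISA bead assay after 16 h compound exposure of THP-1 cells; compounds (final up to 57.5 uM) added 1 h before LPS (250 ng/mL) and ATP (1.25 mM) stimulation; lower signal means less secretion.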
DT40 TDP1 CPT: growth inhibition of DT40 Tdp1-/-;hTDP1 cells with camptothecin (screen for TDP1 inhibitors). AID 686979. chicken DT40 Tdp1-/-;hTDP1 cells + 20 nM CPT, ATP luminescence, 48 h. Potency, µM (top dose mostly 46.2 µM), hits mostly inhibitors. 12% of 420,000 active; further: nearly all actives have a fitted effect of over 55% in size
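Cell growth measured by CellTiter-Glo luminescence after a minimum 48 h, 37 C compound exposure with 20 nM CPT in Tdp1-knockout DT40 cells stably expressing hTDP1, seeded 400/well; qHTS titration format.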
TGFb inhibitor: inhibitors of TGF-b signaling. HepG2 CAGA-GFP TGF-b/SMAD3 reporter, GFP fluorescence, 18 h; TGF-beta stimulated, 500 pg/mL final. Potency, µM (titrated, usually from 46.1 µM), usual class: inhibitors. 1.2% of 410,000 active; further: nearly all actives have a fitted effect of over 65% in size
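Cell-based qHTS in HEPG2 carrying a CAGA-GFP Smad reporter; compounds added before 500 pg/mL final TGF-beta, 18 h incubation at 37 degrees C, GFP fluorescence quantified per cell by imaging cytometry.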
Numbers stand for hits; n = inactive; u = inconclusive; x = no result shown; ! = not active in a repeat; [ ] = dose if it differs, or a comment. Unless noted, the call rests on the fitted dose curve; in most records, active means well fitted curve in the direction sought with a large enough effect; inconclusive means small, poorly fitted or top-dose-only effect, or another doubt; inactive means no such curve, though single readings can be large; an effect the other way counts as inactive or inconclusive.

SMILES	TDP1 block	HepG2 tox	TDP1 cell noCPT	IL1B secr inh	DT40 TDP1 CPT	TGFb inhibitor
CC(=O)c1ccc(Nc2ncnc3ccc(Br)cc23)cc1	x	n	u	n	n	n
CC(=O)O[C@H]1[C@@H](O)[C@H](O)[C@H](Oc2c(O)c(C)c3c4c2[C@@H](C)CC[C@@H]4[C@@H](C)C[C@H]3C=C(C)C)O[C@H]1C	n	n	18µM	n	u	11µM
COc1cc(OC)cc(-c2cc3nc(C)c(CCC(=O)Nc4nc(C)cs4)c(C)n3n2)c1	n	n	10µM	n	18µM	n
COc1ccc(-c2c(-c3cc(OC)cc(OC)c3)n(C)c3ccc(-c4ccc(SC)cc4)cc23)cc1	n	n	n	n	n	n
CCN(C(=O)c1cn(CC)c(=O)c2cc(OC)c(OC)cc12)c1ccc(C)c(C)c1	n	n	u	x	23µM	n
COc1ccc(Nc2nc(-c3cccc([N+](=O)[O-])c3)nc3ccccc23)c(OC)c1	n	n	18µM	n	u	n
O=C(C1CCCCC1)N1C[C@@H](O)[C@H](n2cc(-c3ccc(F)cc3)nn2)C[C@@H]1c1ccccc1	x	n	14.6µM	n	u	n
CN1/C(=C/C2CC(=O)NC2=O)C(C)(C)c2ccccc21 (stereo not drawn)	n	n	n	n	n	n
Cc1cc(C)cc(N2C(=O)CS(=O)(=O)C23C(=O)N(Cc2ccccc2)c2ccccc23)c1 (stereo not drawn)	n	n	n	x	n	n
CCOC(=O)c1cc(-c2ccccc2)n(CCC(=O)Nc2cc(OCC)ccc2OCC)c1C	n	n	u	x	16µM	n
CCCc1ccccc1OCCNS(=O)(=O)c1cc2c(cc1C)OCC(=O)N2	n	n	12µM	-99	15µM	u
CC(C)COc1ccc(C(=O)NCC2(N3CCN(C)CC3)CCCCC2)cc1	n	n	18µM	x	u	u
COc1ccc(N2CCN(CCCNC(=O)C3COc4ccc(OC)cc4C3)CC2)cc1 (stereo not drawn)	n	n	20.6µM	x	14.6µM	n
Cc1ccc(-c2nn3c(C)nnc3c3ccccc23)cc1S(=O)(=O)NCc1ccco1	n	n	u	u	15µM	n
CC1(C)CC(=O)C(=Cc2cn(-c3ccccc3)nc2-c2ccccc2)C(=O)C1	x	n	23µM	n	23µM	n
CCCS(=O)(=O)NC(=O)C1(C)CCN1C(=O)Cc1ccc(Cl)cc1Cl (stereo not drawn)	x	n	n	n	n	n
OC(c1cccc(Cl)c1)c1ncc(-c2ccc3ccccc3c2)[nH]1 (stereo not drawn)	x	n	u	n	u	u
Fc1ccc(CNC(=S)Nc2ccc(Cl)cc2)cc1	n	n	u	n	u	u
CCCCCn1c(=O)[nH]c2cc(C(=O)N3CCN(c4ccc(C(C)=O)cc4)CC3)ccc2c1=O	x	n	15µM	n	15µM	n
Cc1ccc(C(=O)N(CCc2ccccc2)Cc2ccccc2)cc1S(=O)(=O)N1CCCCC1	n	n	18µM	n	u	n
O=C(COc1cccc2cccnc12)N/N=C/c1ccccc1O	u	n	10µM	n	15µM	n
Cc1cnc(C2OCCO2)c2cccc([N+](=O)[O-])c12	x	n	u	n	n	n
O=C(Nc1sc2c(c1C(=O)O)CCCCC2)c1ccco1	n	n	u	n	u	u
CCC(Nc1ccc(-c2nc(-c3ccccn3)no2)cc1[N+](=O)[O-])c1ccccc1 (stereo not drawn)	n	n	u	x	u	n
Cc1ccc(CSC2=Nc3ccccc3C3=NC(CC(=O)NCc4cccs4)C(=O)N23)c(C)c1 (stereo not drawn)	n	n	21µM	x	15µM	n
SMILES	TDP1 block	HepG2 tox	TDP1 cell noCPT	IL1B secr inh	DT40 TDP1 CPT	TGFb inhibitor
CCOC(=O)N1CCC(NC(=O)c2ccc3c(c2)N(Cc2ccccc2)C(=O)c2ccccc2S3=O)CC1 (stereo not drawn)	n	n	n	x	n	n
CCOC(=O)CN1C(=O)CC(c2ccc([N+](=O)[O-])cc2)C1=O (stereo not drawn)	x	n	n	n	n	n
COc1cccc2sc(N(CCCN(C)C)C(=O)c3ccc(S(=O)(=O)N4CCCc5ccccc54)cc3)nc12	n	n	u	-50	u	u
CC(C)c1ccc(NC(=O)c2cccc(Br)c2)cc1	n	n	u	-52	n	n
O=c1cc(-c2ccccc2O)oc2cc(O)ccc12	n	x	n	x	n	x
O=S(=O)(O)c1cc(O)c2cc(Nc3ccccc3)ccc2c1	x	n	n	n	n	n
Cc1cc(Oc2ccc(Cl)cc2Cl)nc(C#N)n1	x	x	18µM	x	11µM	x
CCCCn1c(C(C)O)nc2ccccc21 (stereo not drawn)	n	n	n	n	n	n
COC(=O)c1[nH]c2ccc(Br)cc2c1NC(=O)CN1CCCc2ccccc21	n	n	18µM	-53	21µM	n
COc1ccc(CNC(=O)C(C)n2ccc3cc(S(=O)(=O)N4CCCCCC4)ccc32)cc1 (stereo not drawn)	n	n	u	u	u	n
c1cc2c3c(cccc3c1)-c1cnccc1-2	x	n	n	-65.8	n	n
Cc1nn(CCC(=O)Nc2ccc(Cl)cc2)c(C)c1S(=O)(=O)N1CCCCC1	n	n	14.6µM	x	20.6µM	u
Cc1c(CC(=O)N2CCCCC2)c(=O)oc2c(C)c(O)ccc12	n	n	n	x	n	n
Cc1noc(C)c1S(=O)(=O)N(C)C[C@@H]1OCc2cnnn2CCCC(=O)N([C@H](C)CO)C[C@@H]1C	x	n	n	n	n	n
CCN(CC(=O)NCc1cccs1)C(=O)COc1ccc(C(C)=O)cc1	n	n	n	n	n	n
CC(=O)NCCCNC(=S)NCCCN(Cc1ccc(Cl)cc1)c1ccc(Br)cn1	x	12.6µM!	u	x	u	15.8µM
CC(=O)Nc1ccc(S(=O)(=O)NCCC(=O)Nc2cccc(Cl)c2)cc1	n[0.0935 µM]	n	n	n	n	n

Screens from PubChem BioAssay.
